Measurements: PubChem BioAssay AID1903 (Southern Research Specialized Biocontainment Screening …, 2009)
Values joined by “and” are separate entries in the source; they are usually repeats but may differ in a detail not shown here. Identical values can stand only once. The campaign covered roughly 310,000 compounds. About 1,200 (0.39%) were called active. No rule for the calls is given here. Only a sample is shown. Potency and affinity values are given separately.

These compounds were tested against Large T antigen (Simian virus 40) (UniProt P03070) (assay: TAg ATPase/helicase activity blockers – biochemical (AID 1903)). Conditions: SV40 large T antigen ATPase/helicase inhibition assay; at 20 µM; hits give high values.
Sequence of Large T antigen (Simian virus 40) (P03070 whole entry, looked up): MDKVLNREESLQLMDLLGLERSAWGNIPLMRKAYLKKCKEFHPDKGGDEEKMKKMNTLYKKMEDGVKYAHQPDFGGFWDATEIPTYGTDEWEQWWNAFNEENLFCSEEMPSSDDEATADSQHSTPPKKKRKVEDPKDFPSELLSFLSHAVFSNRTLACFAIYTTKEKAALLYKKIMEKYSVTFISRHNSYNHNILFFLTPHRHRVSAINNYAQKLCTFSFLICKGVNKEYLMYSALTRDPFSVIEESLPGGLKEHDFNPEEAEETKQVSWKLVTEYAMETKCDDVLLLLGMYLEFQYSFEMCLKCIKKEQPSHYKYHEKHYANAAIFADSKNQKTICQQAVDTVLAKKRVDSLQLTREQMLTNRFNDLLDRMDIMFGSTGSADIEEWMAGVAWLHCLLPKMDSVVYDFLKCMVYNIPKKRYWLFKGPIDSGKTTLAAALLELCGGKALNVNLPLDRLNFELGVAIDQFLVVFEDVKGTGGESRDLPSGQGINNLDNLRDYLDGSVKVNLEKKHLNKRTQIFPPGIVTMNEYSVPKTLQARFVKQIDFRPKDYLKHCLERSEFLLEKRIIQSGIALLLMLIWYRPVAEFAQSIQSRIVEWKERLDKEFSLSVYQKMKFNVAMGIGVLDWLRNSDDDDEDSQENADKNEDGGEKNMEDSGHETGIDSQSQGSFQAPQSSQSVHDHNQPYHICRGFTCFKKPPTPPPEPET

inhibition, inactive:
Cc1ccc(S(=O)(=O)N(C)CC(=O)N2CCOCC2)cc1 0.93%, CCN(C=NC1=NN(c2cccc(C(F)(F)F)c2)CC1)CC 22.2%, OCCN(C=NC1=NN(c2cccc(C(F)(F)F)c2)CC1)CCO 29.5%, O=C(N/N=C/c1ccc2c(c1)OCO2)c1ccccn1 9.83%, Cc1ccc(S(=O)(=O)c2nc(-c3ccccc3Cl)oc2N(C)C)cc1 -3.31%, O=C(CCc1c[nH]c2ccccc12)OCC(=O)N1CCN(S(=O)(=O)c2ccccc2)CC1 10.9%, COc1cnc(-c2ccccn2)nc1Oc1ccccc1Cl 5.1%, COc1cnc(-c2ccccn2)nc1Oc1ccc(Cl)cc1 11.2%, Cc1c(C(=O)N2CCOCC2)c(S(=O)(=O)Nc2cccc(C#N)c2)c(C)n1C 5.47%, CCOc1cc(C(=O)Nc2ccc(N3CCN(C(C)=O)CC3)cc2)cc(OCC)c1OCC -4.85%, CCOc1c(Cl)cc(CNc2ccc(N3CCCC3)cc2)cc1OC 21.6%, CCOc1cc(CNc2ccc(N3CCOCC3)cc2)cc(Br)c1OCC 36.3%, COc1cc(CNc2ccc(N3CCN(C(C)=O)CC3)cc2)ccc1OCc1ccc(F)cc1 19.5%, COc1cc(CNc2ccc(N3CCOCC3)cc2)cc(Br)c1OC 29.9%, CCOc1cc(CNc2ccc(N3CCCC3)cc2)cc(Cl)c1OC 12.8%, COc1ccc(N(CC(=O)O)S(=O)(=O)c2cccnc2)cc1 9.79%, Cn1cnc(S(=O)(=O)N2CCN(C(c3ccc(F)cc3)c3ccc(F)cc3)CC2)c1 11.7%, COC(=O)c1ccc(C(=O)N2CCCC(Nc3ccc(F)c(F)c3)C2)cc1 (stereo not drawn) 13.5%, COc1cccc(NC(=S)NN=C2CCC(C(C)(C)C)CC2)c1 (stereo not drawn) 4.61%, N#C/C(=C/c1ccc(O)c(O)c1)C(=O)NCc1ccc(Cl)cc1 35%, CCOC(=O)/C(C#N)=C\c1ccc(O)c(OC)c1 36.3%, N#C/C(=C\c1cccc(Cl)c1)C(=O)c1ccccc1 45.6%, COc1cc(/C=C(\C#N)C(=O)c2c[nH]c3ccccc23)cc(OC)c1O 24.5%, O=S(=O)(c1ccc2oc3ccc(S(=O)(=O)N4CCCCC4)cc3c2c1)N1CCCCC1 -0.2%, CC1CCC(NC(=O)CNC(=O)Cc2cccc3ccccc23)CC1 (stereo not drawn) -1.39%, Cc1ccc(NCN2C(=O)C3C4C=CC(C4)C3C2=O)cc1 (stereo not drawn) 5.54%, O=C1C2C3C=CC(C3)C2C(=O)N1CNc1ccc(O)cc1 (stereo not drawn) 37.4%, CCN(CC)C(=O)COc1ccc2c(-c3ccc(OC)cc3)cc(=O)oc2c1 11.6%, Oc1ccc(/C=N/Nc2cc(N3CCCC3)nc(N3CCCC3)n2)cc1O 42%, Oc1cccc(/C=N/Nc2cc(N3CCOCC3)nc(N3CCOCC3)n2)c1 -5.16%, CCOc1cc(/C=C2\SC(=S)N(NS(=O)(=O)c3ccccc3)C2=O)ccc1O 38.4%, CCOc1ccc(/C=C2\SC(=S)N(NS(=O)(=O)c3ccc(C)cc3)C2=O)cc1OC 31.2%, COc1cc(/C=C2\SC(=S)N(NC(=O)c3ccncc3)C2=O)ccc1O 31.8%, COc1cc(/C=C2\SC(=S)N(NS(=O)(=O)c3ccccc3)C2=O)cc(OC)c1OC 11.2%, COc1cc(/C=C2\SC(=S)N(NS(=O)(=O)c3ccc(C)cc3)C2=O)cc(OC)c1OC 20.8%, CCOc1cc(/C=C2\SC(=S)N(NC(=O)c3cccnc3)C2=O)ccc1O 33.1%, CCCCNC(=O)C1CCCN1C(=O)Nc1ccccc1 (stereo not drawn) 4.68%, C=CCOCCN1C(=O)C2C3C=CC(C2C1=O)C1C2C(=O)N(CCOCC=C)C(=O)C2C31 (stereo not drawn) 7.04%, O=C(CSc1ccc(F)cc1)NNC(=O)c1ccccc1Br 7.8%, COc1ccc(CCN=C(N)NS(=O)(=O)c2ccc(C)c(C)c2)cc1 23.6%, CCOc1cc(C(=O)N2CCC3(CC2)NCCc2[nH]cnc23)cc(OCC)c1OCC 8.46%, O=C(OCc1ccc(Br)cc1)c1cnc(Cl)c(Cl)c1 6.01%, COCCNC(=O)c1ccc(C2SCC(=O)N2CCc2ccccc2)cc1 (stereo not drawn) 2.84%, COc1cccc(NC(=O)C2Cc3ccccc3CN2C(=O)c2ccco2)c1 (stereo not drawn) 10.4%, CCOc1ccc(N(CC(=O)NCc2ccccc2)C(=O)Cn2nnc(-c3ccc(C)o3)n2)cc1 3.98%, COc1cc2c(cc1OC)-c1cc3ccc(OC)c(OC)c3c[n+]1CC2 10.3%, COc1ccc2cc3[n+](cc2c1OC)CCc1cc2c(cc1-3)OCO2 13.6% and 21.3%, CCC1(CC)Cc2ccccc2C2=C(C(=O)N3CCCCC3)C(=O)C(=O)N21 3.53%, CSc1ccc(-c2nc(CSCC(=O)NCCCN3CCCC3=O)c(C)o2)cc1 8.19%, FC(F)(F)c1ccccc1Nc1nccs1 3.87%, Cc1nsc(Nc2ccccc2)c1C#N 11.3%, CCOC(=O)CC(NC(=O)CCc1c(C)nc2nc(C)nn2c1C)c1ccc(C)cc1 (stereo not drawn) 1.45%, CC(Oc1ccc2c(c1)oc(=O)c1ccccc12)C(=O)NCCN1CCOCC1 (stereo not drawn) 4.69%, O=C(CSc1ccc(Cl)cc1)NNC(=O)c1cccnc1 28.6%, O=c1nccc(N/N=C/c2ccccc2)[nH]1 2.59%, C#CCOCCOCCOCCNc1nc(N2CCN(C(=O)CCCCCCCCCCNC(=O)[C@@H](CCSC)n3cc(CCO)nn3)CC2)nc(N2CCN(C(=O)CCCCCCCCCCNC(=O)[C@H]([C@@H](C)CC)n3cc(CCCCN=C(N)N)nn3)CC2)n1 5%, C#CCOCCOCCOCCNc1nc(N2CCN(C(=O)CCCCCCCCCCNC(=O)[C@H](CO)n3cc(CCCSC)nn3)CC2)nc(N2CCN(C(=O)CCCCCCCCCCNC(=O)[C@H](CCCN=C(N)N)n3cc(C[C@@H](C)CC)nn3)CC2)n1 20.2%, C#CCOCCOCCOCCNc1nc(N2CCN(C(=O)CCCCCCCCCCNC(=O)[C@H]([C@@H](C)CC)n3cc(CCCCN=C(N)N)nn3)CC2)nc(N2CCN(C(=O)CCCCCCCCCCNC(=O)[C@H](CO)n3cc(CCCCCN)nn3)CC2)n1 28.3%, C#CCOCCOCCOCCNc1nc(N2CCN(C(=O)CCCCCCCCCCNC(=O)[C@H](CO)n3cc(CCCCCN)nn3)CC2)nc(N2CCN(C(=O)CCCCCCCCCCNC(=O)[C@H](CCCN=C(N)N)n3cc(C[C@@H](C)CC)nn3)CC2)n1 36.3%, C#CCOCCOCCOCCNc1nc(N2CCN(C(=O)CCCCCCCCCCNC(=O)[C@H](CCCCN)n3cc(CCCC(=O)O)nn3)CC2)nc(N2CCN(C(=O)CCCCCCCCCCNC(=O)[C@H](CCCN=C(N)N)n3cc(C[C@@H](C)CC)nn3)CC2)n1 15.3%, C#CCOCCOCCOCCNc1nc(N2CCN(C(=O)CCCCCCCCCCNC(=O)[C@H](CCCCN)n3cc(C[C@@H](C)CC)nn3)CC2)nc(N2CCN(C(=O)CCCCCCCCCCNC(=O)[C@H](CCCN=C(N)N)n3cc(C[C@@H](C)CC)nn3)CC2)n1 35.8%, C#CCOCCOCCOCCNc1nc(N2CCN(C(=O)CCCCCCCCCCNC(=O)[C@H](CCCCN)n3cc(CCO)nn3)CC2)nc(N2CCN(C(=O)CCCCCCCCCCNC(=O)[C@H](CCCN=C(N)N)n3cc(C[C@@H](C)CC)nn3)CC2)n1 30.2%, C#CCOCCOCCOCCNc1nc(N2CCN(C(=O)CCCCCCCCCCNC(=O)[C@H](CCCCN)n3cc(CCO)nn3)CC2)nc(N2CCN(C(=O)CCCCCCCCCCNC(=O)[C@H](CCCCN)n3cc(C[C@@H](C)CC)nn3)CC2)n1 22.1%, NS(=O)(=O)c1ccc(CCNC(=O)C(=O)Nc2cc3c4c(c2)CC(=O)N4CCC3)cc1 10.2%, CCN(C(=O)COC(=O)c1cncc(Br)c1)C1CCS(=O)(=O)C1 (stereo not drawn) 2.6%, CN(C)S(=O)(=O)c1cccc(COC(=O)c2ccc(Cl)cc2O)c1 4.75%, CCn1ccnc1CNC(=O)CC1C(=O)NCCN1Cc1ccc(OC)cc1OC (stereo not drawn) 8.33%, CC(OC(=O)c1ccc(NS(=O)(=O)c2cccs2)cc1)C(=O)N(C)C1CCCCC1 (stereo not drawn) 12.6%, O=C(NCCCO)c1ccc2[nH]c3c(c2c1)CCCC3 2.41%, COc1ccccc1OC(C)C(=O)Nc1nc(-c2ccc(S(=O)(=O)N3CCOCC3)cc2)cs1 (stereo not drawn) -2.76%, O=C(O)CCC(=O)NNC(=O)c1ccc([N+](=O)[O-])cc1 24.3%, CN1CCN(c2ccccc2NC(=O)c2ccc(N3CCCCC3)c([N+](=O)[O-])c2)CC1 1.97%, COc1cc(C(=O)NCc2nnc(SCC(=O)NC3CCCCC3)o2)cc(OC)c1OC 9.82%, CNC(=S)N(CCCO)Cc1cc2cc3c(cc2[nH]c1=O)OCO3 4.07%, N#Cc1cc2c(nc1SCC(=O)Nc1sc3c(c1C#N)CCC3)CCCCCC2 -1.85%, Cc1nc(NC(=O)CCl)sc1C(=O)N(C)C 22.7%, C#CCOCCOCCOCCNc1nc(N2CCN(C(=O)CCCCCCCCCCNC(=O)[C@H]([C@@H](C)CC)n3cc(CCCCN=C(N)N)nn3)CC2)nc(N2CCN(C(=O)CCCCCCCCCCNC(=O)[C@@H]([C@H](C)O)n3cc(C)nn3)CC2)n1 7.94%, C#CCOCCOCCOCCNc1nc(N2CCOCC2)nc(N2CCN(C(=O)CCCCCCCCCCNC(=O)[C@H]([C@@H](C)CC)n3cc(CCCCN=C(N)N)nn3)CC2)n1 5.58%
